This note sets out measurements from the antibiotic and cytotoxicity screens of Wong et al. (2023).

Screen size: about 39,000 compounds; about 1,500 (3.8%) were called active. The full list was thinned out, with actives kept by preference.

The experiment concerns HSkMC (human skeletal muscle cells). The experiment can be described thus: cytotoxicity call (relative viability < 0.9). Conditions: 10 µM.
As to `C[C@@H]1CN([C@H](C)CO)C(=O)c2cc(NC(=O)c3ccncc3)ccc2O[C@@H](C)CCCCO[C@@H]1CN(C)S(=O)(=O)c1ccc(Cl)cc1`, the cytotoxicity call is “inactive”.
The entry for `CC(C)CCC[C@@H](C)[C@H]1CC[C@H]2[C@@H]3C[C@@H](O)[C@@]4(O)C[C@@H](O)CC[C@]4(C)[C@H]3CC[C@]12C` [CHOLESTAN-3beta,5alpha,6beta-TRIOL ] is “active”; for `CCC(CCC(C)C1CCC2C3CC=C4CC(O)CCC4(C)C3CCC12C)C(C)C` (stereo not drawn) [beta-SITOSTEROL ] it is “inactive”; for `C[C@H](CCC(=O)O)[C@H]1CC[C@H]2[C@@H]3CC=C4C[C@@H](O)CC[C@]4(C)[C@H]3CC[C@]12C` [3beta-HYDROXYCHOL-5-ENIC ACID ] it is “inactive”.
For `Cc1ccc(S(=O)(=O)Nc2ccc3c(c2)C(=O)N([C@@H](C)CO)C[C@@H](C)[C@@H](CN(C)Cc2ccc(-c4ccccc4)cc2)O3)cc1` the value was “inactive”.
As for `CCOC(=O)C1CCN(S(=O)(=O)c2c(C)n(C)c(=O)n(C)c2=O)CC1`, the cytotoxicity call was “inactive”.
Consider `CN(C)CCOC(=O)COc1ccc(Cl)cc1.Cl`, for which the cytotoxicity call was “inactive”.
For `CC(C)N1CC[C@@H](CN(C)Cc2ccc(Cl)cc2)Oc2c(NC(=O)c3ccncc3)cccc2C1=O` the value was “inactive”; for `C=CCC[C@H](Cc1ccc(F)cc1)C(=O)OC[C@@H](Cc1c[nH]c2ccccc12)NC(=O)[C@H](CC=C)CC(=O)N(CCO)Cc1ccccc1`, “active”; for `COc1ccccc1CNC(=O)C[C@H]1C[C@H]2c3cc(NC(=O)NC4CCCC4)ccc3O[C@H]2[C@H](CO)O1`, “inactive”.
Take `C[C@@H]1CCCCO[C@H](CN(C)Cc2ccc(C(F)(F)F)cc2)[C@H](C)CN([C@@H](C)CO)C(=O)c2cc(NC(=O)Nc3ccc(C(F)(F)F)cc3)ccc2O1`: the cytotoxicity call is “active”.
Turning to `C[C@H](CO)N1C[C@H](C)[C@@H](CN(C)CC2CC2)Oc2c(NC(=O)Nc3cccc4ccccc34)cccc2C1=O`, the cytotoxicity call is “inactive”.
The entry for `CN(c1c[nH]c(=O)[nH]c1=O)C1CCCCC1` is “inactive”; for `CO[C@H]1CN(C)C(=O)c2ccc(NC(=O)Nc3ccc(Cl)cc3)cc2OC[C@@H](C)N(C(=O)Nc2c(C)noc2C)C[C@H]1C` it is “inactive”.
For the compound `COc1ccccc1-c1ccc2c(c1)O[C@@H](CN(C)CC1CCOCC1)[C@@H](C)CN([C@@H](C)CO)S2(=O)=O`, the cytotoxicity call was “inactive”.
For the compound `O=C(C[C@@H]1C=C[C@@H](NC(=O)c2cccc(F)c2)[C@H](CO)O1)NCCN1CCCC1`, the cytotoxicity call is “inactive”.
For `CCCN(C)C[C@H]1OCCCC[C@@H](C)Oc2ccc(NS(C)(=O)=O)cc2C(=O)N([C@H](C)CO)C[C@@H]1C` the value was “inactive”; for `C[C@H](CO)N1C[C@H](C)[C@H](CN(C)Cc2ccc(C(=O)O)cc2)Oc2ccc(NC(=O)Nc3ccc(C(F)(F)F)cc3)cc2C1=O`, “inactive”.
In the case of `COc1ccc(S(=O)(=O)N(C)C[C@@H]2Oc3ccc(NS(=O)(=O)c4ccc(F)cc4)cc3C(=O)N([C@@H](C)CO)C[C@@H]2C)cc1`, the cytotoxicity call was “inactive”.
Regarding `Cc1cc(C(=O)O)cc(S(N)(=O)=O)c1`, the cytotoxicity call was “inactive”.
`COc1ccc2c3c(n(c2c1)C)[C@@H](CO)N(C[C@]13CN(C1)C(=O)Nc1cccc(c1)F)C(=O)C1CCOCC1`: the cytotoxicity call was “inactive”.
On to `C[C@H](CO)N1C[C@H](C)[C@H](CN(C)C(=O)Cc2cccnc2)Oc2ncc(C#Cc3ccccc3F)cc2C1=O`, for which the cytotoxicity call is “inactive”.
The entry for `COc1ccc(NC(=O)Nc2ccc3c(c2)C(=O)N([C@H](C)CO)C[C@H](C)[C@@H](CN(C)C(=O)Nc2cccc4ccccc24)O3)cc1` is “inactive”; for `C[C@H]1CN([C@@H](C)CO)C(=O)c2cc(NS(=O)(=O)c3ccc(F)cc3)ccc2O[C@@H]1CN(C)Cc1ccc(Cl)c(Cl)c1` it is “active”; for `C[C@@H]1CN([C@H](C)CO)C(=O)c2cc(NC(=O)Nc3ccc4c(c3)OCO4)ccc2O[C@@H]1CN(C)Cc1ccc(C(F)(F)F)cc1` it is “active”.
For `C=CCN1C(=O)[C@]2(O[C@H](CCO)[C@@H]([Si](C)(C)c3ccc(OC)cc3)[C@@H]2C)c2cc(N(C=O)c3ccccc3)ccc21` the value was “active”; for `C[C@H]1CCCCO[C@H](CN(C)Cc2ccc(Cl)c(Cl)c2)[C@@H](C)CN([C@@H](C)CO)C(=O)c2cc(NC(=O)NC3CCCCC3)ccc2O1`, “active”.
The entry for `COc1ccc(NC(=O)N(C)C[C@@H]2Oc3c(NC(=O)Nc4cccc5ccccc45)cccc3C(=O)N([C@H](C)CO)C[C@@H]2C)cc1` is “inactive”; for `C[C@@H]1CN([C@@H](C)CO)S(=O)(=O)c2ccc(C#CCN(C)C)cc2O[C@@H]1CN(C)Cc1ccccc1F` it is “inactive”; for `C[C@H]1CN([C@@H](C)CO)C(=O)c2c(c3ccccc3n2C)-c2ccccc2CO[C@@H]1CN(C)C(=O)c1cc(Cl)cc(Cl)c1` it is “inactive”.
`C[C@H](CO)N1C[C@H](C)[C@H](CN(C)Cc2ccc(Oc3ccccc3)cc2)Oc2ccc(NC(=O)Cc3cn(C)c4ccccc34)cc2CC1=O`: the cytotoxicity call was “inactive”.
With `COc1ccc(S(=O)(=O)Nc2ccc3c(c2)C(=O)N([C@@H](C)CO)C[C@H](C)[C@@H](CN(C)Cc2ccc(-c4ccccc4)cc2)O3)cc1`, the cytotoxicity call was “inactive”.
Regarding `CCC(=O)NC[C@H](Cc1ccc(OCCc2nc(-c3ccccc3)oc2C)cc1)N/C(C)=C\C(=O)c1ccc(C(F)(F)F)cc1`, the cytotoxicity call was “active”.
Turning to `C[C@@H]1CCCCO[C@H](CN(C)C(=O)Cc2ccccc2)[C@@H](C)CN([C@H](C)CO)C(=O)c2cc(NC(=O)C3CCCCC3)ccc2O1`, the cytotoxicity call is “inactive”.
Consider `C[C@@H]1CN([C@H](C)CO)C(=O)c2cccc(NS(=O)(=O)c3ccc(F)cc3)c2O[C@@H]1CN(C)C(=O)Nc1cccc2ccccc12`, for which the cytotoxicity call is “inactive”.
Turning to `C[C@@H]1CN([C@@H](C)CO)C(=O)c2cc(NC(=O)Nc3ccc(C(F)(F)F)cc3)ccc2O[C@H]1CN(C)S(=O)(=O)c1ccc(Cl)cc1`, the cytotoxicity call was “inactive”.
In the case of `C[C@@H]1CN([C@@H](C)CO)S(=O)(=O)c2ccc(C#CCN(C)C)cc2O[C@@H]1CN(C)C(=O)CN(C)C`, the cytotoxicity call is “inactive”.
As to `C[C@@H]1CN([C@H](C)CO)C(=O)c2cc(NC(=O)c3ccncc3)ccc2O[C@@H](C)CCCCO[C@H]1CN(C)C(=O)Nc1cccc2ccccc12`, the cytotoxicity call is “active”.
With `C[C@@H]1CN([C@@H](C)CO)C(=O)c2cc(NC(=O)Nc3ccccc3)ccc2O[C@H]1CN(C)S(C)(=O)=O`, the cytotoxicity call is “inactive”.
The entry for `COc1ccc2c3c([nH]c2c1)[C@@H](CO)N(CC1CCCC1)C[C@]13CCN(CC1)C(=O)c1ccc(cc1)F` is “active”; for `C[C@H](CO)N1C[C@H](C)[C@H](CN(C)C(=O)Nc2ccc3c(c2)OCO3)OCc2cn(nn2)CCCC1=O` it is “inactive”; for `COc1ccc(NC(=O)Nc2ccc3c(c2)C(=O)N([C@@H](C)CO)C[C@@H](C)[C@H](CN(C)Cc2ccc(C(=O)O)cc2)OCCCC[C@@H](C)O3)cc1` it is “inactive”.
On to `COC(=O)c1ccc(C(=O)OC)nc1`, for which the cytotoxicity call was “active”.
For the compound `C[C@H](CO)N1C[C@H](C)[C@@H](CN(C)Cc2ccc(C(F)(F)F)cc2)OCCCC[C@H](C)Oc2ccc(NC(=O)Nc3ccc(C(F)(F)F)cc3)cc2C1=O`, the cytotoxicity call was “inactive”.
The entry for `CCN1CCN(Cc2ccc(C(=O)Nc3ccc(C)c(Oc4ccc5c(c4)CC(=O)N5)c3)cc2C(F)(F)F)CC1` is “active”.
`COc1ccc(NC(=O)N(C)C[C@H]2OCCCC[C@H](C)Oc3ccc(NC(=O)C4CCCCC4)cc3C(=O)N([C@@H](C)CO)C[C@H]2C)cc1`: the cytotoxicity call was “inactive”.
The entry for `O=C(CN1CCOCC1)NCC[C@@H]1CC[C@H](NC(=O)Cc2ccccn2)[C@@H](CO)O1` is “inactive”; for `C[C@@H]1CCCCO[C@@H](CN(C)CC2CC2)[C@@H](C)CN([C@H](C)CO)C(=O)c2cc(NC(=O)Nc3cccc4ccccc34)ccc2O1` it is “inactive”; for `COc1ccc2c3c([nH]c2c1)[C@@H](CO)N(CC1CCOCC1)C[C@]13CCN(CC1)C(=O)C1CCOCC1` it is “inactive”.
For `N#Cc1cc(F)cc(Oc2ccc(S(=O)(=O)C(F)F)c3c2CC(F)(F)[C@@H]3O)c1.N#Cc1cc(F)cc(Oc2ccc(S(=O)(=O)C(F)F)c3c2CC(F)(F)[C@H]3O)c1` the value was “inactive”; for `C[C@@H]1CCCCO[C@H](CN(C)Cc2ccccc2)[C@H](C)CN([C@H](C)CO)C(=O)c2cc(NC(=O)CCC(F)(F)F)ccc2O1`, “inactive”.
For `C[C@H](CO)N1C[C@H](C)[C@H](CN(C)S(=O)(=O)c2cccc(F)c2)Oc2ncc(C#CC3(O)CCCC3)cc2C1=O` the value was “inactive”.
As for `COc1cccc(S(=O)(=O)N(C)C[C@H]2Oc3ncc(C#CC(C)C)cc3C(=O)N([C@H](C)CO)C[C@H]2C)c1`, the cytotoxicity call is “inactive”.
For `COc1ccc(S(=O)(=O)Nc2ccc3c(c2)C(=O)N([C@@H](C)CO)C[C@@H](C)[C@@H](CN(C)Cc2ccncc2)O3)cc1` the value was “inactive”; for `C[C@@H]1CN([C@@H](C)CO)C(=O)c2cccc(NC(=O)Nc3ccccc3)c2O[C@@H]1CN(C)Cc1ccc(Oc2ccccc2)cc1`, “inactive”; for `COc1ccc(S(=O)(=O)Nc2ccc3c(c2)C(=O)N([C@@H](C)CO)C[C@@H](C)[C@@H](CN(C)Cc2ccc(-c4ccccc4)cc2)O3)cc1`, “active”.
Turning to `COC(=O)c1c(CC[C@@H](CO)NC(=O)N[C@@H](Cc2ccccc2)Cn2cc(-c3ccccn3)nn2)oc(C(=O)N2CCOCC2)c1C(=O)OC`, the cytotoxicity call is “inactive”.
For `COc1cc2c(NC3CCN(C(C)C)CC3)nc(N3CCC(F)(F)CC3)nc2cc1OCCCN1CCCC1` the value was “active”; for `C[C@@H]1CN([C@@H](C)CO)C(=O)c2cccc(NS(=O)(=O)c3cn(C)cn3)c2O[C@H]1CN(C)S(=O)(=O)c1cccs1`, “inactive”.
For `C[C@H]1CN([C@@H](C)CO)C(=O)c2cc(NC(=O)Nc3ccc(C(F)(F)F)cc3)ccc2O[C@H]1CN(C)Cc1ccc(Oc2ccccc2)cc1` the value was “active”.
The entry for `COc1ccc2c3c([nH]c2c1)[C@H](CO)N(Cc1ccc(cc1)Cl)C[C@]13CCN(CC1)Cc1nccs1` is “inactive”; for `C[C@H]1CCCCO[C@H](CN(C)Cc2ccc(C(F)(F)F)cc2)[C@@H](C)CN([C@@H](C)CO)C(=O)c2cc(NC(=O)NC3CCCCC3)ccc2O1` it is “inactive”.
